Data on 50 compounds can be found in PubChem BioAssay AID686979 (National Center for Advancing Translational Sciences (NCATS), 2013).

The structures appear in SMILES notation. About 50,000 (12%) of roughly 420,000 compounds were called active. Inconclusive results (about 26%) are left out. This is one part of a sample in which actives are shown more often than they occur. Calls come from the whole dose curve; as a rule, active = well fitted inhibition curve with a large enough effect; inconclusive = small, poorly fitted or top-dose-only effect; inactive = flat fitted curve, though single readings scatter.
% is set by controls: 0 for no effect and ±100 for the full control effect; potency is the fitted concentration of half-maximal effect.

This test is described as follows: qHTS for Inhibitors of human tyrosyl-DNA phosphodiesterase 1 (TDP1): qHTS in cells in presence of CPT. Note: nearly all actives have a fitted effect of over 55% in size. The following applies: chicken DT40 Tdp1-/-;hTDP1 cells + 20 nM CPT, ATP luminescence, 48 h; series mostly up to 46.2 µM; activity change, negative = growth inhibition: at the top concentration. The essentials:
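Chicken DT40 Tdp1-/- cells stably complemented with human TDP1 were seeded at 400 cells/well in medium containing 20 nM camptothecin, exposed to pin-transferred compounds, and grown at 37 °C for at least 48 hr. Viability was read as ATP luminescence.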
A general note: Quantitative high-throughput screening tests each substance at several concentrations.
For `Cc1ccc(NS(=O)(=O)c2ccc(F)cc2)nc1`, the “activity change, negative = growth inhibition” value is -7.37% (inactive). Take `Cc1ccc(C(=O)O/N=C(\N)c2ccccn2)cc1Cl`: the “activity change, negative = growth inhibition” value is 4.5% (inactive). For the compound `COc1cc(F)ccc1-c1cc(C(=O)NCC2CCCCC2)[nH]n1`, the “activity change, negative = growth inhibition” value was -24.6% (inactive). Still for that read-out and setting: in the case of `O=C(NCCCN1CCOCC1)C1CCCN(S(=O)(=O)N2CCCCC2)C1` (stereo not given) it was -7.98% (inactive). Turning to `O=C(Nc1cccc(Cl)c1)c1cc(S(=O)(=O)N2CCCCC2)c[nH]1`, the “activity change, negative = growth inhibition” value was 11.7% (inactive). `COC(=O)C1(C)CC1(c1ccccc1)c1ccccc1` (stereo not given): the “activity change, negative = growth inhibition” value was -29.8% (inactive). Same read-out and setting: in the case of `Cc1ccc(OCC(=O)Nc2ccc(NC(=O)c3cccs3)cc2)c(C)c1` it was -14% (inactive); in that of `COc1ccc2c(c1)CCC/C2=N\OC(=O)c1ccccc1F`, 0.0235% (inactive). Still for that read-out and setting: under `COc1ccccc1-c1nc(NCCNC(C)=O)c2ccccc2n1` stands 0.18% (inactive). Same read-out and setting: under `O=C(Nc1ccc2c(c1)OCCO2)C1CCCC1` stands 16.2% (inactive).

For `COc1cc(CNCCSc2nnnn2C)ccc1OCc1c(F)cccc1Cl`, the “activity change, negative = growth inhibition” value was -28.8% (inactive).

Take `CCN(CC(=O)Nc1ccc(S(=O)(=O)N2CCCC2)cc1)CC(=O)Nc1cccc(OC)c1`: the “activity change, negative = growth inhibition” value was -0.0362% (inactive).

Turning to `N#CCSc1nc2ccc(N3CCOCC3)cc2c(=O)n1CCc1ccccc1`, the Potency is 23.1 µM (active). Consider `Cc1cccc(CNS(=O)(=O)c2ccc(-c3cnc(C4CC4)o3)cc2)c1`, for which the Potency was 16.4 µM (active). Regarding `O=C(NCCCN1CCOCC1)c1cn(-c2ccccc2)nc1-c1ccc(F)cc1`, the “activity change, negative = growth inhibition” value is -15.7% (inactive). Regarding `COc1ccc(S(=O)(=O)N(CC(=O)NCc2ccco2)c2ccc(F)cc2)cc1`, the “activity change, negative = growth inhibition” value was -11% (inactive).

As for `CCn1c(SCC(=O)NC2CC2)nnc1-c1ccccc1OC`, the “activity change, negative = growth inhibition” value was 6.21% (inactive). With `COc1ccccc1N1CCN(c2ncnc3sc(C)c(-c4ccccc4)c23)CC1`, the Potency was 23.1 µM (active).

On to `CCOC(=O)c1ccc(NC(=O)Cn2nnc(-c3ccc(C)cc3)n2)cc1`, for which the “activity change, negative = growth inhibition” value was -29% (inactive). As to `Cc1cccc(CS(=O)(=O)c2ncc(Cl)c(C(=O)Nc3ccc(F)cc3)n2)c1`, the Potency is 1.3 µM (active). Regarding `CCn1c2ccccc2c2cc(NC(=O)COC(=O)c3cc(S(=O)(=O)N4CCCCC4)ccc3Cl)ccc21`, the “activity change, negative = growth inhibition” value was -5.5% (inactive). With `O=C(NCCCN1CCCC1=O)C(=O)NCC1OCCN1S(=O)(=O)c1ccc(Br)cc1` (stereo not given), the Potency is 18.4 µM (active).

Consider `Cc1c(C(=O)N2CCCc3ccccc32)oc2ccccc12`, for which the “activity change, negative = growth inhibition” value was -15.4% (inactive). Regarding `Oc1c(Cl)cc(Cl)cc1/C=N/c1ncn[nH]1`, the “activity change, negative = growth inhibition” value was -23.1% (inactive). Still for that read-out and setting: in the case of `COc1cccc(CN2CCC(C(=O)NC(c3ccc4c(c3)OCO4)c3ccccn3)CC2)c1` (stereo not given) it was 1.86% (inactive); in that of `Cc1cccc(NC(=O)C2CCCN(C(=O)Nc3ccc(F)cc3)C2)c1C` (stereo not given), -26.8% (inactive). The same measure, in the same setting: under `COc1ccc(S(=O)(=O)c2c[nH]c(=S)[nH]c2=O)cc1Cl` stands -10.9% (inactive); under `Cc1ccc(/C=C/C(=O)OCC(=O)Nc2cccnc2Cl)cc1`, 5.25% (inactive). The same measure, in the same setting: in the case of `CC(=O)c1cnc(SCC(=O)O)nc1C` it was 5.08% (inactive). Consider `O=C(NC(=O)c1ccccc1N1CCCCC1)Nc1ccc(Br)cc1`, for which the “activity change, negative = growth inhibition” value is 5.47% (inactive). Still for that read-out and setting: under `O=c1[nH]c(/C=C/c2cccc(Br)c2)nc2ccccc12` stands -19.5% (inactive). Turning to `CCOc1cc(NC(=O)c2ccco2)c(OCC)cc1NC(=O)COc1ccccc1`, the Potency was 4.11 µM (active). As to `CC(NC(=O)Nc1ccc2c(c1)OCO2)c1ccncc1` (stereo not given), the “activity change, negative = growth inhibition” value is 12.1% (inactive). As to `Cc1nnc(N2CCCC(C(=O)NCCN(C)C)C2)c2nn(-c3ccccc3)c(C)c12` (stereo not given), the “activity change, negative = growth inhibition” value was -16.4% (inactive).

As for `COc1cccc2c1OCC(CN1CCN(C3CCCCC3)C(CCO)C1)=C2` (stereo not given), the “activity change, negative = growth inhibition” value was 17.8% (inactive).

As to `COc1cc(=O)n2c(c1C(=O)N(C)Cc1nonc1C)CCN(C(=O)c1ccc(C)cc1C)CC2`, the “activity change, negative = growth inhibition” value is 14.1% (inactive).

`COC(=O)c1ccc(S(=O)(=O)N2CCc3ccccc3C2)cc1`: the “activity change, negative = growth inhibition” value was 3.02% (inactive).

As for `Cc1cc(F)ccc1N1CCC(N2CCN(C)C(CCO)C2)CC1` (stereo not given), the “activity change, negative = growth inhibition” value is -17.2% (inactive). On to `CCS(=O)(=O)Nc1ccc(C2=NN(C(C)=O)C(c3cccs3)C2)cc1` (stereo not given), for which the Potency is 4.11 µM (active). As for `COc1cc(OC)c(S(=O)(=O)Nc2ccccc2C(=O)O)cc1S(=O)(=O)Nc1ccccc1C(=O)O`, the “activity change, negative = growth inhibition” value was 9.05% (inactive). In the case of `O=C(O)c1ccc(NN=CC2=C(N3CCOCC3)/C(=C/c3ccccc3)CC2)cc1`, the Potency is 1.46 µM (active). In the case of `CCCCN1C(N)=NC[C@@H]1CC1CCCCC1`, the Potency is 23.1 µM (active). Regarding `Cc1cccc(N2CC(C)Cn3c2nc2c3c(=O)n(CC(=O)OCc3ccccc3)c(=O)n2C)c1` (stereo not given), the Potency is 23.1 µM (active).

Consider `CCC(=O)N(Cc1ccccc1)c1ccccn1`, for which the “activity change, negative = growth inhibition” value is -1.38% (inactive).

Consider `O=C(NCCC1CCCCN1S(=O)(=O)c1ccc(Cl)cc1)C(=O)NCc1ccco1` (stereo not given), for which the Potency is 16.4 µM (active). Consider `O=C(CN1CCC(NC(=O)Nc2ccccc2)CC1)Nc1cccc([N+](=O)[O-])c1`, for which the “activity change, negative = growth inhibition” value was 6.65% (inactive). Regarding `COc1cccc(NC(=O)CN(C)C(=O)CSCc2nc3scc(-c4cccs4)c3c(=O)[nH]2)c1`, the “activity change, negative = growth inhibition” value was -4.16% (inactive). Same read-out and setting: in the case of `CCOc1ccc(/C=C/C(=O)N(CC)CC(=O)NCc2cccs2)cc1OC` it was -17.8% (inactive).

For `CCOC(=O)c1ccc(NC(=S)N2CCN(c3ccccn3)CC2)cc1`, the “activity change, negative = growth inhibition” value was 1.63% (inactive). `CN(C)c1nc(-c2cccnc2)nc(-c2ccc(Cl)cc2)c1C#N`: the “activity change, negative = growth inhibition” value was -57.4% (inactive).
